# This is a sample that favours compounds with a hit; in the whole collection about 3% have one here.
# p53null 32C tox – p53 null cell cytotoxicity, permissive temperature | H1299-neo p53 null cells, ATP luminescence, 24 h, 32C | Potency, µM (series often up to 46.1 µM), for the others: at the top dose activity change, negative = cytotoxicity, hits mostly cytotoxic | 55,000 tested, 0.62% active;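 also: potency is read from the fitted curve at half-maximal effect; 0% = DMSO only and -100% = full killing by 100 µM tamoxifen; nearly all actives have a fitted effect of over 55% in size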
#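 AC50 values derive from Hill modelling of qHTS concentration-response data (up to 46 uM) in H1299-neo cells. Cells were treated 24 h at 32C following overnight attachment at 37C; viability was read as cellular ATP.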
# GALC G270D act – raises human GALC G270D mutant activity in cells. 45,000 tested, 0.1% active. AID 1159614. 145M-Twi-hGALC-G270D cells (Twitcher mouse brain line with human GALC G270D), HMU-beta-Gal fluorescence, 48 h. Potency, µM (highest dose often 57.5 µM), most hits filed as activators. P54803; also: potency is read from the fitted curve at half-maximal effect; 0% is about no effect; nearly all actives have a fitted effect of over 65% in size
#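 Fluorescence readout: HMU-β-gal cleavage by mutant GALC (0.1 mM final, citrate/phosphate pH 5.2 with 1 mg/mL taurocholate), stopped with carbonate/bicarbonate plus Triton X-100. Cells: murine Twitcher 145M-Twi expressing human G270D GALC; qHTS for activators.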
# PMP22 txn – PMP22 gene transcription modulation; S16 Pmp22-F2sN Schwann cells, FLuc/NLuc coincidence luminescence, 24 h; Potency, µM (series often up to 57.5 µM), without a hit: at the top dose activity change, negative = inhibition, most hits filed as inhibitors; 43,000 tested, 2% active; AID 1508649; active = clear falling dose curves in both reporters; inconclusive = both reporters move, but less clearly or upward; inactive = either reporter flat; the % is the NLuc reporter signal; also: potency is read from the fitted curve at half-maximal effect; % is scaled to controls: 0 for no effect and ±100 for the full control effect
#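 Reporter cells (S16 Pmp22-F2sN, 500–1,000 per well) exposed to compounds for 24 h, 37C, 5% CO2; lysis with FLuc read after 10 min, then Stop&Glo and NLuc read after 10 min.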
# S16 F2sN tox – S16 Schwann cell cytotoxicity | S16 Pmp22-F2sN Schwann cells (luciferase reporters placed in the Pmp22 gene) viability, CellTiter-Glo, 24 h | Potency, µM (highest dose often 57.5 µM), without a hit: at the top dose activity change, negative = cytotoxicity, usual class: cytotoxic | 43,000 tested, 0.48% active; also: potency is read from the fitted curve at half-maximal effect; % is scaled to controls: 0 for no effect and ±100 for the full control effect; nearly all actives have a fitted effect of over 65% in size
#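 Rat S16 Schwann reporter line, 24 h treatment with library compounds delivered at 23 nL per well. Cell viability by CellTiter-Glo luminescence.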
# pS6 MEF inh – reduces mTORC1 signaling in Tsc2 and p53 null MEF cells; Tsc2-/- p53-/- MEF, phospho-rpS6 immunofluorescence/PI, 24 h; Potency, µM (highest dose often 38.3 µM), without a hit: at the highest dose activity change, negative = inhibition, usual class: inhibitors; AID 493208; 44,000 tested, 0.78% active;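 also: potency is read from the fitted curve at half-maximal effect; plate controls were DMSO for no effect and rapamycin for full effect; nearly all actives have a fitted effect of over 50% in size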
#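 Compounds act on Tsc2-/-, p53-/- fibroblasts carrying an empty vector for 24 h before fixation and dual staining for phospho-S6 and DNA (propidium iodide). Values are percentages of cells above a rapamycin-defined pS6/PI threshold.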
# p53null 39C tox – selectivity test: cytotoxicity in p53 null cells, nonpermissive temperature | H1299 p53-null (neo) cells, 39C, ATPlite viability, 24 h | 55,000 tested, 0.97% active | Potency, µM (highest dose often 46.1 µM), without a hit: top-dose activity, negative = cell killing, actives largely listed as cytotoxic;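 also: potency is read from the fitted curve at half-maximal effect; 0% = DMSO only and -100% = full killing by 100 µM tamoxifen; nearly all actives have a fitted effect of over 50% in size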
#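 H1299 lung cancer cells, p53-null (H1299-neo) or expressing p53 A138V (H1299-p53A138V), were plated overnight at 37C, then exposed to compounds at up to 46 uM for 24 hr at 39C. Viability was read by ATP-based luminescence.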
# NLuc sat counter – NanoLuc enzyme inhibition artifact for PMP22 screen | shares compounds with PMP22 txn | Secreted NLuc enzyme (filtered S16 cell medium), Nano-Glo luminescence | Potency, µM (titrated, usually from 57.5 µM), for the others: at the highest dose activity change, negative = inhibition, usual class: inhibitors | 690 tested, 4% active; also: potency is read from the fitted curve at half-maximal effect; % is scaled to controls: 0 for no effect and ±100 for the full control effect
# NLuc Km counter – NanoLuc inhibition at Km substrate, PMP22 artifact check; shares compounds with PMP22 txn; secreted NLuc enzyme, coelenterazine luminescence, Km conditions; Potency, µM (series often up to 57.5 µM), without a hit: top-dose activity change, negative = inhibition, usual class: inhibitors; 690 tested, 5% active; also: potency is read from the fitted curve at half-maximal effect; % is scaled to controls: 0 for no effect and ±100 for the full control effect
# FLuc counter – firefly luciferase enzyme inhibition artifact for PMP22 screen | purified P. pyralis FLuc, luminescence, 10 min | 690 tested, under 10 active | shares compounds with PMP22 txn | Potency, µM (series often up to 57.5 µM), without a hit: at the top dose activity, negative = inhibition, actives largely listed as inhibitors | AID 1508640; also: % of control where 0% means no effect
# Target sequence (P08659 whole entry, looked up): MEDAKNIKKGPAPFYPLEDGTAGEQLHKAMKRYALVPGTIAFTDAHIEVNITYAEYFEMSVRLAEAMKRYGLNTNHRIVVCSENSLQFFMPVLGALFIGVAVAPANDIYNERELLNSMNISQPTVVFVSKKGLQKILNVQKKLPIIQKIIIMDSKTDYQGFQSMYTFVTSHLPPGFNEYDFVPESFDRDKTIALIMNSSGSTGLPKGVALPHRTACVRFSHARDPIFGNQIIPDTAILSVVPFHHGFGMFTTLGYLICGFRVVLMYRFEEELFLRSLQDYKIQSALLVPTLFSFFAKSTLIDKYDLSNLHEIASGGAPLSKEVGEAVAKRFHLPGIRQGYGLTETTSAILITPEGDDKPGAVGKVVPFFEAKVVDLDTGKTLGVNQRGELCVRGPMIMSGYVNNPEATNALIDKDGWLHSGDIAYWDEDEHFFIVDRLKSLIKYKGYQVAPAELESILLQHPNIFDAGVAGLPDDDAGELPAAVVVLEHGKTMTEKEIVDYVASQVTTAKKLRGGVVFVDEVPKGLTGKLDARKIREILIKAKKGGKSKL
# S16 F2sN tox cnf – S16 Schwann cell cytotoxicity, confirmatory; shares compounds with PMP22 txn; S16 Schwann cells viability, CellTiter-Glo ATP luminescence, 24 h; Potency, µM (highest dose often 57.5 µM), for the others: at the top dose activity change, negative = viability loss, most hits filed as cytotoxic; 690 tested, 7% active; AID 1508641; also: potency is read from the fitted curve at half-maximal effect; % is scaled to controls: 0 for no effect and ±100 for the full control effect
# PMP22 txn conf – confirmation of modulators of PMP22 gene transcription in S16 cells; shares compounds with PMP22 txn; S16 Schwann cells Pmp22-F2sN, dual luciferase, 24 h; Potency, µM (doses to about 57.5 µM), without a hit: at the highest dose activity change, negative = inhibition, hits mostly inhibitors; 690 tested, 22% active; AID 1508646; active = clear falling dose curves in both reporters; inconclusive = both reporters move, but less clearly or upward; inactive = either reporter flat; the % is the FLuc reporter signal; also: potency is read from the fitted curve at half-maximal effect
# PMP22 prot conf – rat PMP22 protein level modulation, confirmatory; Potency, µM (highest dose often 27.9 µM), without a hit: at the highest dose activity change, negative = inhibition, usual class: inhibitors; S16 Schwann cells Pmp22-HiBiT, luminescence, 48 h; shares compounds with PMP22 txn; 95 tested, under 10 active; AID 1508647
# Target sequence (P25094 whole entry, looked up): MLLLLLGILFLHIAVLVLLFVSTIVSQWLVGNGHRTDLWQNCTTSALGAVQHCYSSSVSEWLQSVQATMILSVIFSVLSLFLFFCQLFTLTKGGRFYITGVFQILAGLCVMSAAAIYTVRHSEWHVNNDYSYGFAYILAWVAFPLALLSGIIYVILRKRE
# Numbers without * were called inactive; i = inactive; ? = inconclusive; . = no result shown; [ ] = remark or other dose. Unless noted, calls follow the shape of the dose curve; as a rule, active = well fitted curve in the direction sought with a large enough effect; inconclusive = small, poorly fitted or top-dose-only effect, or another doubt; inactive = no such curve, though single readings can be large; an effect the other way counts as inactive or inconclusive.
SMILES,p53null 32C tox,GALC G270D act,PMP22 txn,S16 F2sN tox,pS6 MEF inh,p53null 39C tox,NLuc sat counter,NLuc Km counter,FLuc counter,S16 F2sN tox cnf,PMP22 txn conf,others
COc1ccc(NC(=O)c2cccs2)cc1,?,.,.,.,.,-9%,.,.,.,.,.,
COc1ccc(Cl)cc1NC(=O)CCCS(=O)(=O)c1nc(-c2ccc(OC)c(OC)c2)cc(C(F)(F)F)n1,?,i,5µM*,?,13µM*,?,-13%,1%,2%,?,9.3µM*,PMP22 prot conf=34%
O=C(c1ccc(CS(=O)c2ccccc2Cl)o1)N1CCN(c2cccc(C(F)(F)F)c2)CC1 (stereo not drawn),-2%,i,12µM*,-26%,?,?,-14%,?,-1%,-39%,?,PMP22 prot conf=?
CC(=O)Nc1ccc(S(=O)(=O)N2CCC(n3c(C)nc4cccnc43)CC2)cc1,1%,i,3%,-17%,0%,10%,.,.,.,.,.,
Cc1ccc(C)c(CSc2ccc3nnc(CCNS(=O)(=O)c4ccccc4)n3n2)c1,-5%,i,-6%,0%,0%,-1%,.,.,.,.,.,
COc1ccc(Nc2nc3c(S(=O)(=O)c4ccc(C)cc4)nnn3c3ccsc23)cc1Cl,-11%,i,9µM*,-9%,-1%,?,-6%,-15%,-1%,?,?,
Cc1ccc(C)c(N2CCN(C(=O)c3cc4c(=O)n(Cc5ccccc5)ccc4nc3C)CC2)c1,26%,i,-8%,?,-10%,37%,.,.,.,.,.,
COc1ccc(NC(=O)C2CCN(S(=O)(=O)c3c(C)noc3/C=C/c3ccc(C)cc3)CC2)cc1Cl,8%,i,-19%,6%,2%,-4%,.,.,.,.,.,
Cc1cccc(/C=C(\C#N)c2nc3ccccc3c(=O)[nH]2)c1,1%,i,11µM*,0%,-3%,-9%,?,?,-5%,?,5%,
Cc1oc(-c2ccccc2F)nc1Cn1c(SCc2cccc(Cl)c2)nc2ccncc21,1%,i,?,-16%,-10%,-4%,.,.,.,.,.,
Cc1ccc(NC(=O)CSc2ncc3c(n2)-c2ccc(Cl)cc2N(C)S3(=O)=O)cc1F,1%,i,?,10%,-8%,-3%,.,.,.,.,.,
O=C(CCS(=O)(=O)c1cc(Br)cc2c1N(C(=O)C1CC1)CC2)N1CCN(c2cccc(C(F)(F)F)c2)CC1,13%,i,13µM*,?,-4%,9%,-3%,11%,5%,5%,-43%,
COc1ccccc1NC(=O)CSc1nc(-c2cccc(Cl)c2)nc2c1Cc1c(CO)cnc(C)c1O2,7%,i,-8%,-5%,3%,3%,.,.,.,.,.,
Cc1ccc(C)c(NC(=O)CSc2c3c(nc4ccc(Cl)cc24)CCCC3)c1,1%,i,15µM*,1%,2%,-20%,-20%,-7%,5%,0%,?,
O=C(c1ccc(CS(=O)c2ccccc2Cl)o1)N1CCN(c2cccc(Cl)c2)CC1 (stereo not drawn),-22%,i,?,-9%,?,?,.,.,.,.,.,
O=C(CC1SC(=NC2CCCCC2)NC1=O)Nc1ccccc1 (stereo not drawn),-1%,.,.,.,.,14%,.,.,.,.,.,
COc1ccc(C(=O)NCC(c2cccnc2)N2CCN(c3ccc(F)cc3)CC2)cc1OC (stereo not drawn),-11%,.,.,.,.,-1%,.,.,.,.,.,
COc1ccc(Cl)cc1NC(=O)CCS(=O)(=O)c1nc(-c2cccs2)cc(C(F)(F)F)n1,14%,i,10µM*,?,1%,?,?,?,3%,?,8.9µM*,
COc1ccc(-n2nc3c(N4CCCC(C(=O)NCCc5ccccc5C)C4)nnc(C)c3c2C)cc1 (stereo not drawn),-6%,i,18µM*,?,-5%,-7%,?,-2%,10%,?,?,
O=C(CCN1CCN(CCO)CC1)Nc1ccc(Br)cc1,2%,.,.,.,9%,-3%,.,.,.,.,.,
CCOc1ccc(CCNC(=O)CCCn2c(=O)c3cccn3c3ccccc32)cc1,7%,i,-16%,4%,5%,2%,.,.,.,.,.,
CSc1oc(-c2ccc(F)cc2)nc1S(=O)(=O)c1ccccc1,-1%,.,.,.,.,26%,.,.,.,.,.,
CCc1ccc(CNC(=O)CCc2c(C)nn(-c3ccc(N4CCCC4)nn3)c2C)cc1,-1%,.,.,.,0%,4%,.,.,.,.,.,
CC1=Nc2cc(C(=O)NC3CCCC3)ccc2Sc2ccc(Br)cc21,17%,i,?,3%,?,16%,.,.,.,.,.,

# Source: PubChem BioAssay
